Her2 expr inh = Her2 kinase expression inhibition; AID 645; HER2 level % of control, % at 10 µM; P04626; SKBR-3 HER2 protein level, AlphaScreen, 18-24 h; hits give low values; actives 0.69% (n = 65,000);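 active = HER2 level under 5% of the carrier-only control; inconclusive = no clear call, values can overlap the other calls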;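 also: 100% = DMSO carrier and 0% = 500 nM PU-H71 HSP90 inhibitor; lower value means stronger loss of Her2 protein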
Target sequence (P04626 whole entry, looked up): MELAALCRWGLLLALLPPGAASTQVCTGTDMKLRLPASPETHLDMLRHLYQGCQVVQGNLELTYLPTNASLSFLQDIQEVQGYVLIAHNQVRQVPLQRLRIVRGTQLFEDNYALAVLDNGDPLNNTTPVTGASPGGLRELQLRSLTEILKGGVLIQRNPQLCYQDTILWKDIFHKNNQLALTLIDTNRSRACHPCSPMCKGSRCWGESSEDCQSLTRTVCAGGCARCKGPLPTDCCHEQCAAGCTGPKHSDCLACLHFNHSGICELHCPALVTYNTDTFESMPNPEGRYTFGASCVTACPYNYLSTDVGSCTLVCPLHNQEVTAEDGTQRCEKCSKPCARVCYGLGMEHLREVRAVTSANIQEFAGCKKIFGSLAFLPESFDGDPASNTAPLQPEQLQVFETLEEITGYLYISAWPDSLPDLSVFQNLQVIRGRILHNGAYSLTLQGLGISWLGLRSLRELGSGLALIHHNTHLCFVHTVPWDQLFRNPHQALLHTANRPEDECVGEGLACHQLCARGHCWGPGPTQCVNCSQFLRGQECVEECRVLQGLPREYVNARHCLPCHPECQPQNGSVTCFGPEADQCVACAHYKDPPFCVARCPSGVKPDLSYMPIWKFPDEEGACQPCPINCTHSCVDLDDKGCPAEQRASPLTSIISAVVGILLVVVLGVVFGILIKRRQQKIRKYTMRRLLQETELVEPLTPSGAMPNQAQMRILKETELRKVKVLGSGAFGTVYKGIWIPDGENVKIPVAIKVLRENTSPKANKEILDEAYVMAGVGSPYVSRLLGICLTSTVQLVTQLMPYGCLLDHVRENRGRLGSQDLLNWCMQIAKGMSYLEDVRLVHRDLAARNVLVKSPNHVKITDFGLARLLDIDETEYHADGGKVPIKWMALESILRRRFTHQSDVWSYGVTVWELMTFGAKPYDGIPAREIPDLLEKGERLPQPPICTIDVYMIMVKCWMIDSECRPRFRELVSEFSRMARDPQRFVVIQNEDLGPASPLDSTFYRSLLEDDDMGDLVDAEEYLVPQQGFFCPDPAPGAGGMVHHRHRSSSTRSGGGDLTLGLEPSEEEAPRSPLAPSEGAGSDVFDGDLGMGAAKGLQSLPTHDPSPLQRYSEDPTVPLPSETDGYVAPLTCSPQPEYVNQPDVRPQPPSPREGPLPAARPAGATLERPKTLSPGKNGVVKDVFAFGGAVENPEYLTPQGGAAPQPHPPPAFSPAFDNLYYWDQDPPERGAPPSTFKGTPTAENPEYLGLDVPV
M1 ag = agonists of M1 muscarinic receptor. AID 626. actives 3% (n = 64,000). CHO-M1 cells, Fluo-4 calcium fluorescence, agonist mode; hits give high values. B-score at 10 µM;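 active = fluorescence rise, raw or as B-score row- and column-corrected plate score, outside the 99.7% band of its plate's samples, either direction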
M1 antag = blocks the rat M1 muscarinic receptor response to acetylcholine; CHO-M1 cells, Fluo-4 calcium, ACh EC80 antagonist mode; hits give low values; actives 3.4% (n = 64,000); B-score at 10 µM;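 active = calcium fluorescence response, raw or row-and-column corrected B-score, differing from the plate sample mean either way at a set confidence level, mostly lower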
FXIa inh mix = blocks human factor XIa in pooled compound mixtures; AID 680; actives 0.19% (n = 62,000); P03951; inhibition, % at 5 µM; purified FXIa, fluorogenic substrate;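 also: each value is inhibition by a whole ten-compound pool holding the compound; 0% = enzyme with no mixture and 100% = wells lacking enzyme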
JNK3 blocker = JNK3 (human) kinase inhibition; P53779; purified JNK3 kinase activity, HTS; inhibition, % at 8 µM; actives 0.61% (n = 60,000); AID 746; in the data active = inhibition above about 17%;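 also: 0% = DMSO and 100% = reference inhibitor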
FXIIa mix inh = blocks human factor XIIa in pooled compound mixtures. P00748. purified FXIIa, fluorogenic substrate. inhibition, % at 5 µM. actives 0.2% (n = 62,000);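 also: 0% = enzyme without compound and 100% = no enzyme blank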
M1 agonist conf = confirmation of rat M1 muscarinic receptor agonists. shares compounds with M1 ag. CHO-M1 cells, Fluo-4 calcium fluorescence, agonist mode; actives lie on both sides. fluorescence change (max-min) at 10 µM. actives 19% (n = 1,700). AID 1488;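 active = fluorescence change differs from the solvent-only DMSO control mean at a set confidence level in both duplicate runs; inconclusive = differs from solvent-only control mean in just one of two runs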;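 also: an EC20 dose of acetylcholine follows compound addition during the same imaging run; raw fluorescence intensity difference in instrument units with no normalization to controls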
M4 agonist ctr = activates rat M4 receptor in counter-screen for M1 agonists. shares compounds with M1 ag. CHO M4/Gqi5 cells, Fluo-4 calcium fluorescence, agonist mode; actives lie on both sides. fluorescence change (max-min) at 10 µM. actives 9% (n = 1,700). AID 1741;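 active = fluorescence change differing from the plate's solvent-only control wells at 99.7% confidence in both duplicates, whether higher or lower; inconclusive = differs from solvent controls in only one of two duplicates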
* = called active by the depositor; ? = inconclusive; · = no result shown. The list is not random: actives were taken first. Their share in the collection is about 6.9%. Rule as the data show it, unless noted: active = inhibition above about 20% (passing the limit was not always enough); inactive = the rest.

SMILES | Her2 expr inh | M1 ag | M1 antag | FXIa inh mix | JNK3 blocker | FXIIa mix inh | M1 agonist conf | M4 agonist ctr
CCOC(=O)CC1=C(C(=O)OCC)C(c2ccc(C)o2)C(C#N)=C(N)O1 (stereo not given) | 66 | 0.29 | 0.058 | 4 | -4 | -19 | · | ·
Cc1c(C(=O)N2CCN(c3ccccc3F)CC2)sc2ncn(CC(=O)N3CCOCC3)c(=O)c12 | 85 | 3.7* | -0.0089 | 2 | 1 | 1 | -15 | ?
CCOc1cccc(C2C(C(=O)c3ccc(C)o3)=C(O)C(=O)N2c2nccs2)c1 (stereo not given) | 118 | 55* | 0.27 | 0 | · | 5 | 822* | 125*
Cc1nc2c(cnn2-c2ccc(Cl)cc2)c(=O)n1-c1ccc2c(c1)OCCO2 | 95 | -0.66 | 0.15 | 9 | -4 | -6 | · | ·
CCOC(=O)N1CCN(C(=O)C(C)N(c2ccc(Oc3ccccc3)cc2)S(C)(=O)=O)CC1 (stereo not given) | 123 | 3.6* | -1.3 | 3 | -2 | 8 | -4.8 | -66
N#CC(c1nc2ccccc2nc1N1CCCC1)S(=O)(=O)c1ccccc1 (stereo not given) | 328 | 4* | -0.23 | 23 | · | 6 | 36 | 34
c1ccc(-n2ncc3c2ncn2cnnc32)cc1 | 92 | 27* | -0.77 | 7 | -1 | -18 | -9.5 | -33
COC(=O)c1ccc2c(=O)n(CCCCCC(=O)N3CCN(c4ccccc4)CC3)c(=O)[nH]c2c1 | 46 | 11* | -1.7 | -1 | 3 | 7 | -5.2 | 5.4
Cc1ccc2c(c1)nnn2C1CCN(CC(=O)Nc2ccc3c(c2)OCCO3)CC1 | 102 | -0.24 | -0.21 | 5 | 6 | 2 | · | ·
CN(C)c1ccc2c(c1)OC(N)=C(C#N)C2c1cccc(F)c1 (stereo not given) | 50 | 20* | -3.4* | 7 | -2 | 5 | 163* | 120*
O=C(COC(=O)c1cc(=O)[nH]c2ccccc12)NC(=O)NC1CCCCC1 | 70 | 0.1 | -0.93 | -4 | 9 | -1 | · | ·
Cc1ccc(NC(=O)CC2Oc3ccc(C)cc3NC2=O)cc1 (stereo not given) | 92 | -0.8 | 0.016 | 6 | 0 | 5 | · | ·
CCCc1nc(SCC(=O)N2CCC(Cc3ccccc3)CC2)c2c(=O)n(C)c(=O)n(C)c2n1 | · | 4* | -1.2 | 0 | -3 | -10 | -13 | -21
CCOc1cc(NC(=O)c2ccco2)c(OCC)cc1NC(=O)CCc1ccc(OC)cc1 | 39 | -1.1 | 1.1 | 2 | 4 | -17 | · | ·
COc1ccccc1S(=O)(=O)Cc1ccc(C(=O)N2CCN(c3ccccc3)CC2)o1 | 110 | 1.9 | -0.9 | -3 | -6 | -11 | · | ·
N#C/C(=C/c1ccc(N2CCCCCC2)o1)c1ccc(F)cc1 | -14* | 31* | 0.87 | -1 | 2 | -17 | -2.8 | ?
CCOc1ccc(NC2=NC(C(=O)NCc3ccccc3)CC(=O)N2)cc1 (stereo not given) | 78 | -0.66 | 0.49 | -3 | -9 | 12 | · | ·
Cc1cccc(NC(=O)c2cc(NC(=O)c3ccco3)ccc2Cl)n1 | 76 | 2.5* | -0.88 | 1 | 8 | 12 | 0.72 | -8
N#CC1=C(SCc2ccccc2)NC(=O)CC1c1ccco1 (stereo not given) | 107 | 4.3* | -0.46 | 2 | 2 | 0 | -8.3 | ?
COc1ccc(C2C(C(=O)N3CCN(c4ccccc4F)CC3)c3ccccc3C(=O)N2C)cc1 (stereo not given) | 304 | 4.9* | 0.085 | 7 | · | 4 | ? | ?
O=C(CCCn1c(=O)[nH]c2ccccc2c1=O)N1CCN(c2ccccn2)CC1 | 54 | -0.29 | 0.83 | 9 | 12 | 5 | · | ·
CCc1c(C)nc(Nc2nc(C)c3cc(OC)ccc3n2)[nH]c1=O | 69 | 4.1* | -0.38 | -4 | -2 | 12 | -22 | -20
Cc1ccc(CC2CC(=O)N(c3ccncc3)C2=O)cc1 (stereo not given) | 103 | 0.16 | -0.34 | 5 | -1 | 6 | · | ·
COc1ccc(Cc2nc(-c3ccc(-n4cccc4)cc3)no2)cc1 | 74 | -1.1 | -1.1 | 6 | 6 | 0 | · | ·
Cc1ccc(Cn2ccc(NC(=O)c3cc(CC(C)C)on3)n2)cc1 | 113 | 0.34 | -0.6 | 3 | -3 | 1 | · | ·

Source: PubChem
